Compounds with a hit are over-represented: about 4% of the library has one in this group of screens.
HSV replic up: HSV replication enhancement; actives 0.005% (n = 220,000); maximum fold increase; HSV replication augmentation in cells, fold increase; AID 1956; in the data active means maximum fold increase above about 1.5; inconclusive means no clear call, values can overlap the other calls; tested in PC3 cells
Arbovirus anti: arbovirus infection inhibition. arbovirus infection cell-based antiviral screen. inhibition, % at 10 µM. actives 0.37% (n = 200,000); in the data active means inhibition above about 30%
ROMK primary: modulates human ROMK potassium channel activity | actives 2% (n = 130,000) | Tet-inducible ROMK, thallium flux fluorescence; actives lie on both sides | P48048 | B-score at 10 µM;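 active means signal ratio slope over the read window, or its plate-corrected B-score, at least 3 SD from the plate mean, either direction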;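 further: B-score of the F/F0 ratio slope over 7 to 12 s after thallium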
KCC2 mod: modulates chloride dependent transport by human KCC2; Q9H2X9; actives 2.2% (n = 190,000); KCC2 cells, thallium flux FluoZin-2 fluorescence; B-score of Tl+ flux slope (higher = more flux/activation; lower = inhibition) at 10 µM;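 active means thallium flux slope and its plate-corrected score both differing from the plate sample mean at a set confidence after two filtering rounds, in either direction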;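 further: slope of fluorescence scaled to starting intensity during 10 to 20 s after thallium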
Target sequence (Q9H2X9 whole entry, looked up): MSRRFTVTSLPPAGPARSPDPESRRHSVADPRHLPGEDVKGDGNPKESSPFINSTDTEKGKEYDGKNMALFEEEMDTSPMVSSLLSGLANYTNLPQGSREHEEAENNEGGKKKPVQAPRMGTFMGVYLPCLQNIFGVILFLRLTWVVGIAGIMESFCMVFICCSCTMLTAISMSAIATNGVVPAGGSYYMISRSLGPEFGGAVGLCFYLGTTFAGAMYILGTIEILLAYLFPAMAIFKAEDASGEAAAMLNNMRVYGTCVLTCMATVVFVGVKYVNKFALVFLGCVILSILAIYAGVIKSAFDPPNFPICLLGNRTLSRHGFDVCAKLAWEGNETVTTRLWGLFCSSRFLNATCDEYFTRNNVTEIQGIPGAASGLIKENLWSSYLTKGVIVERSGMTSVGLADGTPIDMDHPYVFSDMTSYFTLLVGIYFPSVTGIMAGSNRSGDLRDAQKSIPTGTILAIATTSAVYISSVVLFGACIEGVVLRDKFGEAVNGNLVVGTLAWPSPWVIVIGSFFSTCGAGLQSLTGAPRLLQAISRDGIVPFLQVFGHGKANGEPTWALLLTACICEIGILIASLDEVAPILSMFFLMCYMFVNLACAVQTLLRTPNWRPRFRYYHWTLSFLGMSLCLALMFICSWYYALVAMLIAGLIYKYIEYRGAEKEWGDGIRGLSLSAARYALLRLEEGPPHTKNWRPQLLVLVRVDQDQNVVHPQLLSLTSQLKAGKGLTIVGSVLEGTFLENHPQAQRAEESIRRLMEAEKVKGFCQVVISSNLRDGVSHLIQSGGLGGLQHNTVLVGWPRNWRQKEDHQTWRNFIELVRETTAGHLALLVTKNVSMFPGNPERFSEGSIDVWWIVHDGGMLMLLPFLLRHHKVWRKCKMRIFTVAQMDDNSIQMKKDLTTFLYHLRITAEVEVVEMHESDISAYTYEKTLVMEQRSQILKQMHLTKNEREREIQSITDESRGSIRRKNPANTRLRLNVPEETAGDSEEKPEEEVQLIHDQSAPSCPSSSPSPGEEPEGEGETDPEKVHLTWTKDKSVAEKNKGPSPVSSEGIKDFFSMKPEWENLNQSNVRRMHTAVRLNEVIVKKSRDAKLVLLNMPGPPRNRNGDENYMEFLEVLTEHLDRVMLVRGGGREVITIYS
Measles CPE: protection of cells from measles virus; actives 1.5% (n = 140,000); AID 841; Measles virus-infected cells, CPE protection, absorbance; protection (pct of control), % at 4 µM; in the data active means protection mostly above about 24%, no sharp cut-off; inactive means mostly below about 26%
KCC2 sec1: confirmation of human KCC2 transport modulators; shares compounds with KCC2 mod; HEK293-KCC2, thallium flux, FluoZin2 fluorescence; hits give high values; normalised thallium flux (F/F0 slope) at 10 µM; actives 15% (n = 3,700); AID 1713;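 active means thallium flux slope above the same plate's solvent-only control mean plus 3 SD; inconclusive means the two replicate wells disagree; inactive means no significant difference from solvent-only control wells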
KCC2 bumet counter: thallium flux despite bumetanide block in KCC2 cells, secondary assay 3. shares compounds with KCC2 mod. HEK293-KCC2 + bumetanide/ouabain, thallium flux FluoZin2; hits give high values. normalized thallium flux at 10 µM. actives 49% (n = 3,700). AID 1714;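 active means thallium entry rate above the same plate's blocked-transporter control wells by more than 3 SD; inconclusive means the two repeat wells disagree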;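 further: raw slope of fluorescence over initial fluorescence between 10 and 20 s after thallium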
KCC2 sec2: KCC2 (human) modulation, second secondary assay; shares compounds with KCC2 mod; HEK293-KCC2, thallium flux FluoZin2 fluorescence; actives lie on both sides; F/F0 rise rate, 10–20 s post-thallium; normalized thallium flux at 10 µM; actives 23% (n = 3,700); AID 1715;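 active means thallium flux slope more than 3 SD above or below the plate's solvent-only control mean, mostly below; inconclusive means the two repeat wells disagreed; inactive means no significant shift from solvent-only controls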;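 further: raw slope with 0.1% DMSO as baseline and bumetanide as block control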
HEK counter1: acts in parental HEK cells, KCC2 counter-screen; shares compounds with KCC2 mod; HEK293 parental cells, thallium flux FluoZin2, ouabain; baseline-ratio fluorescence slope, 10–20 s after thallium; thallium flux rate (normalised fluorescence) at 10 µM; actives 46% (n = 3,700);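 active means thallium flux rate significantly above the same plate's solvent-only control wells, beyond their mean plus 3 SD; inconclusive means the two replicate wells gave conflicting results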
KCC2 ouabain: confirmation of human KCC2 modulators with ouabain; shares compounds with KCC2 mod; HEK293-KCC2, thallium flux FluoZin2 fluorescence; bidirectional: low = inhibitor, high = activator; raw Tl+ flux slope (below DMSO = inhibition, above = activation) at 10 µM; actives 48% (n = 3,700); AID 1717;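 active means thallium flux slope beyond 3 SD from same-plate DMSO control mean in most replicates, usually higher, sometimes lower; inconclusive means repeat tests gave conflicting results; inactive means no significant difference from controls in most replicates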;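 further: slope of initial-normalized fluorescence between seconds 10 and 20 after thallium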
HEK counter2: acts in parental HEK cells, second KCC2 counter-screen | shares compounds with KCC2 mod | HEK293 parental, thallium flux FluoZin-2 fluorescence slope | thallium flux slope at 10 µM | actives 33% (n = 3,700) | AID 1718;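 active means thallium flux slope above the same plate's solvent-control mean plus 3 SD in both duplicate wells; inconclusive means duplicate wells that disagreed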;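 further: run without ouabain in cells lacking the KCC2 cotransporter; slope of fluorescence scaled to its starting value between 10 and 20 s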
* = called active by the depositor; i = inactive; u = inconclusive; x = no result given.

SMILES	HSV replic up	Arbovirus anti	ROMK primary	KCC2 mod	Measles CPE	KCC2 sec1	KCC2 bumet counter	KCC2 sec2	HEK counter1	KCC2 ouabain	HEK counter2
CC(O)c1nc2ccccc2n1CCCCOc1ccccc1 (centres undefined)	i	-2	-1.7	-1.1	x	x	x	x	x	x	x
O=C1C2CCCN2C(c2ccccc2F)N1c1cccc(Cl)c1 (centres undefined)	i	7	x	-3.7*	13	0.0073	u	0.031	u	0.02	0.012
CC(=O)Nc1sc(-c2ccc(Cl)cc2)nc1-c1ccccc1	i	x	-0.34	7.3*	x	0.019*	0.055*	0.033	0.0092*	0.024	0.01
Nc1[nH]nc2nc(N3CCCC3)nc(-c3ccccc3)c12	i	-1	-0.56	0.024	8	x	x	x	x	x	x
COc1ccc([N+](=O)[O-])cc1NC(=O)C(C)OC(=O)c1cccnc1 (centres undefined)	i	16	0.52	-0.82	x	x	x	x	x	x	x
COc1ccc(NC(=S)NCCCc2ccccc2)cc1	i	11	0.012	-4.8*	18	0.015	u	0.023*	0.0067	0.015	0.0094
CCOc1cc(CNCCc2ccc(S(N)(=O)=O)cc2)cc(Cl)c1OCc1ccccc1	i	-32	-2.3	x	18	u	0.0046	0.031	0.0081	0.017	0.011
Cc1cc(C)n(-c2nc(SCC(=O)Nc3nccs3)c3c4c(sc3n2)COC(C)(C)C4)n1	i	-7	x	4.4*	10	0.0096	0.022*	0.032	0.019*	0.026*	0.013*
O=C(NCCc1cn2ccccc2n1)c1cc(COc2ccc3ncccc3c2)on1	i	-4	-1.4	x	x	0.0076	0.0064	0.03	0.0074	u	0.0097
CC(=O)Nc1ccc(NC(=O)COC(=O)CCc2nc3ccccc3s2)cc1	i	16	0.18	0.1	x	x	x	x	x	x	x
CCOC(=O)c1sc2ncnc(NCC(c3cccs3)N(C)C)c2c1C (centres undefined)	i	-5	x	x	16	0.041*	0.17*	0.046*	0.093*	0.086*	0.035*
COc1ccc(CCn2c(=O)[nH]c3cc(C(=O)NCCCN4CCOCC4)ccc3c2=O)cc1OC	i	x	x	0.25	x	x	x	x	x	x	x
O=C(c1ccc2ccccc2c1)N1CCN(c2ccc(O)cc2)CC1	i	-36	x	-3.7*	6	0.01	0.0062	0.033	0.0082	0.019	0.012
O=C(NNc1nc2c(F)cccc2s1)C1COc2ccccc2O1 (centres undefined)	i	23	-0.23	10*	x	0.0078	0.037*	0.047*	0.035*	0.038*	0.03*
C=CCNCC(O)COc1ccc(C(C)=O)cc1OC (centres undefined)	i	x	x	-0.12	x	x	x	x	x	x	x
O=C(O)Cc1sc(Nc2ccccc2)nc1-c1ccc(Cl)cc1	i	25	0.87	-6.7*	x	0.0083	0.01*	0.033	0.0075	u	0.011
OCCC1CN(Cc2cccn2-c2ncccn2)CCN1C1CCCC1 (centres undefined)	i	5	-0.99	x	x	x	x	x	x	x	x
CCOC(=O)C1=C(C)N(CCCC(=O)O)C(=O)NC1c1cc2ccccc2c2ccccc12 (centres undefined)	i	x	x	x	x	x	x	x	x	x	x
COC(=O)c1ccccc1N1C(=O)C2C(C1=O)C1C=CC2C12CC2 (centres undefined)	i	7	x	0.8	10	x	x	x	x	x	x
Fc1cccc(F)c1/C=N/NC(=S)Nc1cccnc1	i	-6	0.45	5.2*	x	0.0063	0.012*	0.028	0.012*	u	0.011
N#CC1=C(N)NC(SCc2ccccc2)=C(C#N)C12CCCCC2	x	-13	x	-3.2*	5	0.0057	0.0046	u	0.0072	0.017	0.011
COCCCNCC(O)C(F)(F)F (centres undefined)	i	7	0.92	1.5	x	x	x	x	x	x	x
Cc1nnc(SCC(=O)NC2CCS(=O)(=O)C2)n1Cc1ccccc1 (centres undefined)	i	0	-0.11	0.89	x	x	x	x	x	x	x
N#Cc1c(NC(=O)CSc2nc(N)cc(=O)[nH]2)sc2c1CCCCCC2	i	2	x	x	16	0.0062	0.0049	0.027*	0.0075	u	0.0098
COc1ccc2nc(N3CCCCC3)c(/C=C3\SC(=S)NC3=O)cc2c1	u	x	x	45*	x	0.016*	0.058*	0.032	0.075*	0.045*	0.017*
SMILES	HSV replic up	Arbovirus anti	ROMK primary	KCC2 mod	Measles CPE	KCC2 sec1	KCC2 bumet counter	KCC2 sec2	HEK counter1	KCC2 ouabain	HEK counter2
COc1ccc(S(=O)(=O)N2CCCCC2)cc1	i	5	x	1.8	13	x	x	x	x	x	x
CCOC(=O)N1CCN(C(=O)CN(c2ccc(C)cc2)S(=O)(=O)c2c(C)noc2C)CC1	i	-2	0.33	-0.31	21	x	x	x	x	x	x
Cc1[nH]c2ccccc2c1C(O)CN1CCC2(CC1)OCCO2 (centres undefined)	i	x	x	0.24	x	x	x	x	x	x	x
CCC(C)(C)n1nnnc1C(C(C)C)N(CCCO)Cc1cc2cc(C)ccc2[nH]c1=O (centres undefined)	i	10	x	-1.7	9	x	x	x	x	x	x
Cc1ccc(C)c(SCC(=O)Nc2nnc(-c3ccccc3)o2)c1	x	2	-1	16*	5	0.019*	0.057*	0.037	0.038*	0.046*	0.014*
CSC1=NSC2=NC(=O)/C(=C/c3coc4ccccc4c3=O)C(=N)N12	u	-8	x	i	9	x	x	x	x	x	x
Cn1nnc(NC(=S)NC(=O)c2ccc(-c3ccc(Br)cc3)o2)n1	i	3	0.19	5.2*	x	0.014*	0.018*	0.032	0.017*	u	0.012
CCc1nnc(NS(=O)(=O)c2ccc(NC(=O)c3cccc4ccccc34)cc2)s1	x	1	x	1.7	x	x	x	x	x	x	x
O=C(NC(=S)N1CCN(c2ccc(F)cc2)CC1)c1cccs1	i	1	2.6	32*	x	0.012*	0.12*	0.11*	0.12*	0.11*	0.11*
OCCNCC(O)Cn1c2ccccc2c2ccccc21 (centres undefined)	i	-13	-2.9	1.4	x	x	x	x	x	x	x
NC(=O)N=Nc1c(O)[nH]c2ccc([N+](=O)[O-])cc12	i	x	x	0.031	x	x	x	x	x	x	x
Oc1ccccc1-c1nc(N2CCCC2)c2ccccc2n1	i	5	0.25	-0.03	9	x	x	x	x	x	x
CNC(=O)C(=O)N/N=C/c1cccnc1	i	x	x	-0.73	x	x	x	x	x	x	x
Cc1ccc(SCC(=O)Nc2cc([N+](=O)[O-])ccc2O)cc1	i	16	1.1	-3.5	x	x	x	x	x	x	x
